In the supplement of paper PMC6555819:

Assays:
Assay in all cases: PBM binding z-score (relative to random genomic background probes); higher = stronger binding; sequences stand for … in GC…GCGATTGACAGCGTAGAATGAAGG
[1] = tested on: PPARg:RXRa DBDmut IVT, anti-RXR (DBD mutation: RXRa K156A/R161A, NR concentration 270 nM, RXRa partner concentration 90 nM)
Outline: (§1)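 The probes on custom Agilent 4×180K protein-binding microarrays were double-stranded, with 34-nt variable regions bearing direct-repeat seeds, single-nucleotide variants, half-site ablations and random human genomic background sequences. Incubation lasted 1 h with ligand-free nuclear receptor dimers in PBS pH 7.4, 2% milk, 0.02% Triton X-100, 1 mM DTT, 0.2 mg/mL BSA and 0.4 mg/ml salmon testes DNA. Antibodies against each partner (one per run) detected bound dimers, and fluorescence scans were regression-normalized. Binding z-scores take the random background probes as reference.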

[2] = tested on: PPARg:RXRa IVT, anti-PPARg (NR concentration 270 nM, RXRa partner concentration 90 nM)
Outline: as §1

[3] = tested on: PPARg DBDmut:RXRa IVT, anti-PPARg (DBD mutation: PPARg1 K132A/R137A, NR concentration 270 nM, RXRa partner concentration 90 nM)
Outline: as §1

[4] = tested on: PPARg DBDmut IVT, anti-PPARg (DBD mutation: PPARg1 K132A/R137A, NR concentration 270 nM)
Outline: as §1

[5] = tested on: PPARg homodimer (NR concentration 180 nM)
Outline: as §1

[6] = tested on: PXR:RXRa (NR concentration 270 nM, RXRa partner concentration 90 nM)
Outline: as §1

[7] = tested on: PXR homodimer (NR concentration 270 nM)
Outline: as §1

[8] = tested on: RARa:RXR (NR concentration 270 nM, RXRa partner concentration 90 nM)
Outline: as §1

[9] = tested on: RARa homodimer (NR concentration 270 nM)
Outline: as §1

[10] = tested on: RARb:RXRa (NR concentration 270 nM, RXRa partner concentration 90 nM)
Outline: as §1

Sequence	PBM binding z-score [1]	PBM binding z-score [2]	PBM binding z-score [3]	PBM binding z-score [4]	PBM binding z-score [5]	PBM binding z-score [6]	PBM binding z-score [7]	PBM binding z-score [8]	PBM binding z-score [9]	PBM binding z-score [10]
CCTACTGGGCCACGACAGGTCATTGATTCAGTGA	5.23	5.51	1.69	-0.106	0.946	1.97	0.00199	2.15	-0.183	2.01
ACTCACGGGTCAACGAGGTTATAGCACGCGTATA	1.79	2.88	0.756	1.16	4.09	5.33	4.27	5.51	1.43	4.27
GGAACGAGGACAAGTTGATAGCAGAGTTTGATGG	0.934	0.446	-0.104	-0.565	-0.282	0.0933	0.0308	0.108	-0.522	1.32
ACTTACGGGTTAACGAGGTTATAGCACGCGTATA	1.74	2.15	0.886	1.18	1.01	2.88	0.801	2.6	0.88	1.69
TAGCTTAGGTCATGCGGGCCAGTATAGTGTCGGC	1.52	1.65	1.35	0.321	1.44	1.85	-0.011	2.73	-0.0276	3.87
CAGCCTAGCTCAGGGCCAGTATAGGAGGAACGTT	-0.913	-0.949	-2.22	-2.03	-1.23	-0.988	-0.337	-1.33	-0.424	-0.591
CATCGGAGGACAGAAGGTCAGAGCTGTCCGCTTT	-0.292	0.418	-0.481	-1.29	0.568	1.12	-0.438	1.86	-0.23	2.86
GATACAGGGTCAGCTAGAGGCCAGAGTGTGGAAA	0.974	2.4	-0.57	-0.662	3.47	3.5	0.00381	4.66	-0.116	4.25
TCATATAGGTAAAAGGTGAAATTCGGTGTGGTAA	5.31	5.24	2.68	1.94	2.68	1.62	1.11	2.81	1.72	1.89
CAAACTAGGTCACGAAAGATCAAAGTCGAATGAC	8.91	9.37	5.61	5.17	2.46	2.88	0.236	3.39	1.08	4.37
CAAACTAAGTCACCGGAAGGTCAAAGTCCGCATG	2.44	2.88	0.787	1.14	2.8	3.98	1.63	4.43	1.48	3.46
CCTCGAAGGACAACAGGAGGTCAGAGCTGCCAGA	-0.42	0.185	-0.412	-0.537	1.76	1.94	0.545	2.37	0.491	3.06
TAGCCTAGGTCATTCAGGGGCCAGTTTAGAAAGC	1.47	2.77	0.115	0.428	0.877	2.37	-0.0546	3.52	-0.367	3.61
GCAGACAGGTAAAACGCAGGTAACTCAGGGTGGC	-0.691	-0.804	-1.23	-0.839	-0.847	-0.561	-0.484	-0.286	-0.674	-0.486
CCTACTGGGCTAAAGGTCATTGATTCCAATGCTC	4.37	6.31	-0.17	-0.112	4.02	4.97	1.35	5.44	0.872	4.26
ACTAGGAGGCCAAGGGTCACTCAAGATTAGTCCG	1.26	3.95	-0.025	-0.509	3.03	3.57	0.414	4.7	1.03	3.64
CGTCCTAGGTCAAAGGTCAGTGAAGAGATGACGG	4.39	5.93	0.538	0.49	3.9	6.08	0.262	7.96	1.07	5.64
CTCGAAAGGTCGTGCTCAGGTGAGTATTCCAAAC	0.897	1.51	0.28	0.396	1.7	3.33	0.16	4.06	0.262	3.76
CAAACTAGGTCTAGGTCAAAGTCGGTTTGTGCCA	4.21	4.82	0.191	0.991	1.41	1.7	0.0565	2.06	-0.42	2.67
CAAACTAGGTCACCTGAAGGTCAAAGTCCGCATG	8.35	8.25	1.4	0.822	7.4	5.61	2.75	7.1	2.19	5.14
GTACCAAGGTGAATAGGGCGTTGATGAGTAGGCG	1.79	2.39	0.11	-0.0449	0.629	-0.0283	0.127	0.434	0.194	1.5
TCTAGTTGGTCACGGAGGTCACACACGACGGGTA	2.46	4.2	1.49	1.18	3.41	4.41	1.8	4.53	1.29	3.82
TCTTGTAGATCGGCAGGTTAAGAAAGCTGGCCAA	1.25	0.377	-0.018	-0.268	0.0916	0.349	-0.293	0.55	-0.734	0.257
GCGACTGGGGCATCAGTAGGTTACCATAACTTAA	4.06	4.04	-0.43	-0.245	0.247	0.02	-0.313	0.416	-0.569	0.805

Sequence	PBM binding z-score [1]	PBM binding z-score [2]	PBM binding z-score [3]	PBM binding z-score [4]	PBM binding z-score [5]	PBM binding z-score [6]	PBM binding z-score [7]	PBM binding z-score [8]	PBM binding z-score [9]	PBM binding z-score [10]
CGTCCACGGTCATAGGAGGTCAGTGAAGACAGAT	0.0707	2.02	-0.535	-1.15	1.73	3.88	0.754	2.6	0.207	3.65
CCGACTGGGGGAAAGGTTACCATACTCAGTACGA	2.52	5.31	3.53	3.07	1.86	2.63	0.241	3.24	0.206	2.04
ATGTCTAGGTAAAGATAGTTCAGTGAATGCAAAT	1.16	1.51	0.413	1.23	0.188	0.798	0.588	0.428	0.724	0.63
TCATACAGGTAAAAGGTGAAAGTCGGTGTGGTAA	3.28	3.68	0.157	1.18	1.6	1.83	0.448	3.13	1.16	2.1
AGAACGAGGGCAACGAGTTGATAGCACGGGTGGC	3.47	3.2	0.361	-0.0508	-0.253	1.49	3.88	0.217	-0.868	2.23
TCTATTAGTTGATTAGGGCAGCCGAAACAGCGGA	1.91	1.17	1.45	0.97	0.935	0.355	0.226	0.394	0.461	0.624
CGTCAAAGTACAACTAAGGTAACGTAAAGCACGC	0.337	0.863	-0.144	0.398	0.606	0.34	0.247	2.1	0.546	1.34
CCTACTGCGCCAAGGTCATTGATCAGTCAAAGCA	0.265	0.978	-0.442	-0.653	2.68	3.85	2.48	3.83	1.07	3.51
ATCGAAAGGTCGTGAGGTGAGTGTACAGAAAGGC	0.429	2.63	1.08	0.59	1.74	3.17	0.525	3.97	1.08	4.04
CCTCGGAGGACAGAAGGTCAGAGCCGTCCGCTTT	0.172	-0.13	-1.85	-1.98	1.7	1.78	-0.366	2.37	0.4	3.24
ATAGACAGGTGAGTGAAGGTAACTCAGCTGGACG	-0.0175	0.973	0.246	0.208	0.132	0.352	0.0205	0.959	-0.0264	0.603
CTCGAAAGGTCGGTTGAGGTGATTATACGGATAA	0.246	0.642	0.351	0.785	1.2	3.74	0.3	2.2	0.287	2.85
CTAGAAAGGTCGTGCTCAGGTGAGTATACCAAAC	0.638	1.62	-0.0853	0.547	1.73	2.82	0.0874	4.02	0.32	3.63
ACTAGCAGGTCAAGTTTGGGTCACTCAAACAAAG	4.12	4.73	0.847	0.843	3.76	4.22	0.228	5.89	0.164	4.61
AGTCAAAGTTCAGGACGAAGTAACGTAAAGCACG	-0.478	1.38	0.781	0.688	1.46	2.02	0.921	1.93	1.14	4.2
TAGCCTAGGTCAGATCGGGCCAGTAGACGCTATA	0.0206	1.03	-0.87	-1.34	0.0238	0.619	-0.847	0.622	-1.52	2.99
GGGACGAGGGCAAGTTGATAGCAGAGTTTGATGG	2.39	2.34	-0.115	0.569	1.21	1.15	0.763	0.688	-0.141	2.91
ATCTCTAGGTGAAGATAGTTCAGTGAATGCAAAT	4.18	4.44	0.653	1.5	0.717	1.58	0.667	0.801	0.811	1.29
TGACCAAGGTGAGCTGAGGTCGTTGATCCAACTC	0.169	1.43	0.123	-1.59	-0.0589	4.67	0.0412	1.84	-0.758	1.69
CCTTACCGGTCACTGACAGGTTATAGCATTTGGA	0.892	1.17	0.534	0.217	2.23	1.01	0.467	1.29	1.61	3.06
GCTTACGGGTCTAAGGTTATAGCATGAATAGAAT	0.0529	0.754	0.306	0.266	0.501	0.939	0.427	1.66	0.142	1.02
TAGCCTAGGTCACTGGGCCAGTATAGTACGCATC	3.48	5.27	1.2	0.865	0.976	1.32	-0.648	1.93	-0.15	3.91
TAGCCTAGGTCGTGCGGGCCAGTATAGTGTCGGC	-0.622	0.425	-0.497	-1.13	-1.3	-0.419	-0.881	-0.166	-1.19	0.97
GCTAGTTGGTCAGTAAAAGCTCACACACCGGTCG	0.623	-0.0359	-1.02	-0.165	-0.00408	-0.622	-0.0329	-0.419	0.154	0.596
